Inconclusive results are not listed. The source made the active and inactive calls. The call rests on the fitted dose curve; in most records, active means well fitted cell-killing curve with a large enough effect; inconclusive means small, poorly fitted or top-dose-only effect; inactive means no such curve, though single readings can be large or run the other way.
assay: qHTS of pediatric cancer cell lines to identify multiple opportunities for drug repurposing: Primary screen for NB-EBc1 cells (AID 1347095); settings: NB-EBc1 neuroblastoma viability, CellTiter-Glo luminescence, 48 h; series mostly up to 46 µM; activity change, negative = cytotoxic: at the top concentration
Source text: Drug repurposing or repositioning has been offered as a strategy for drug development in oncology programs. This approach has special potential for childhood cancers and other rare or orphan diseases, where the expected return on new drug development has been a disincentive to pharmaceuticals. […] In this project we exploit the poly-pharmacology of drugs to discover new indications via phenotypic screening of a panel of 19 well-characterized cell lines derived from solid tumors seen in children and adolescents. The goal is to identify approved drugs with previously unrecognized anticancer properties that has the potential to reveal new mechanisms and biological processes involved in carcinogenesis or drug resistance. We employed a titration-based paradigm (quantitative high-throughput screening or qHTS), where all compounds were tested at multiple concentrations for their effect on cell viability. Concentration-response curves (CRCs) were derived directly from the primary screen, and both potency and efficacy values were used to identify compounds with robust bioactivity profiles. We screened the NIH Chemical Genomics Center (NCGC) Pharmaceutical Collection (NPC) and Mechanism Interrogation Plate (MIPE) small molecule collections of approved and investigational compounds against these cell lines; and measured metabolically active cells after 48 hours of compound treatment as a proxy for cell viability. […] Assay Submitter: Nathalia J. Martinez, National Center for Advancing Translational Sciences, National Institutes of Health, Rockville, MD, USA; email: natalia.martinez@nih.gov Shen, M et al. Quantitative high-throughput phenotypic screening of pediatric cancer cell lines identifies multiple opportunities for drug repurposing. Oncotarget 2017 Dec 19;9(4):4758-4772. PMID 29435139.
The cells were obtained from University of North Carolina (UNC), Pediatric Preclinical Testing Program (PPT), and Coriell Institute (CI). qHTS cell viability assay: Cells were assayed in growth media at a density of 500-1,000 cells/well. Five microliters of cells were dispensed into 1,536-well, white, solid-bottom, TC-treated plates (Greiner Bio One) using a multidrop dispenser and incubated at 37 degrees C, 5% CO2, under a humidified atmosphere for 5 hours. Twenty-three nanoliters of compounds and controls (neutral control DMSO or positive control bortezomib at final concentration of 2.3 µM) were subsequently transferred by Kalypsys pintool. For primary screens, the MIPE collection was tested at 11-point dilutions (final concentrations range from 0.78 nM to 46 µM) and the NPC collection at 8-point dilutions (final concentrations range from 0.59 nM to 46 µM). Compounds tested in follow-up screens were assayed at 11-point dilutions. Cells were incubated for 48 hours, followed by addition of 3 µL of CellTiter-Glo (Promega). After a 15 min incubation at room temperature, samples were analyzed for luminescence intensity using a ViewLux High-throughput CCD imager equipped with clear filters.
Potency means the concentration at half of the fitted maximal effect.

SMILES	activity change, negative = cytotoxic	Potency
CC(C(=O)O)c1ccc(C(=O)c2cccs2)cc1 (stereo not given)	0.0555% (inactive)	–
Nc1ccc([N+](=O)[O-])cc1O	–	15.4 µM (active)
Cc1ccc(O)c(-n2nc3ccccc3n2)c1	-3.37% (inactive)	–
CN(C)CCn1nnnc1SCC1=C(C(=O)O)N2C(=O)[C@@H](NC(=O)Cc3csc(N)n3)[C@H]2SC1	10.6% (inactive)	–
Nc1ccc(C(=O)O)c(O)c1	28.5% (inactive)	–
O=C(O)/C=C\C(=O)O	16.3% (inactive)	–
O=C(/C=C/c1ccccc1)NCCO	22.1% (inactive)	–
O=C(OCc1ccccc1)c1ccccc1	4.96% (inactive)	–
CC(C)OC(=O)c1cc(C(=O)OC(C)C)cc([N+](=O)[O-])c1	24.8% [at 92.7 µM] (inactive)	–
CC1(C)S[C@@H]2[C@H](NC(=O)[C@H](N)c3ccccc3)C(=O)N2[C@H]1C(=O)O	11.6% (inactive)	–
CCCCCCCCCCCCCCCCCC(=O)O	13.4% (inactive)	–
CCCCCCCC/C=C/C(=O)O	9.21% (inactive)	–
CNC(=O)c1c(I)c(NC(=O)CCCCC(=O)Nc2c(I)c(C(=O)O)c(I)c(C(=O)NC)c2I)c(I)c(C(=O)O)c1I	-1.11% (inactive)	–
CC(=O)SCC(CC(=O)c1ccc(C)cc1)C(=O)O (stereo not given)	15.3% (inactive)	–
Nc1ccc(O)c([N+](=O)[O-])c1	-15.2% [at 92.7 µM] (inactive)	–
Cc1ccc(C(=O)c2ccc(CC(=O)O)n2C)cc1	21.1% (inactive)	–
c1ccc2sc(SN3CCOCC3)nc2c1	8.69% (inactive)	–
Clc1ccccc1-c1nc(-c2ccncc2)no1	12.6% (inactive)	–
CC(C)(C)c1nnc(NS(=O)(=O)c2ccc(N)cc2)s1	15.3% (inactive)	–
C/C(=N\O)c1ccc(OCC(=O)N2CCCCC2)cc1	3.09% (inactive)	–

SMILES	activity change, negative = cytotoxic	Potency
CN(C)c1ccc(N=NS(=O)(=O)O)cc1	33.8% [at 92.7 µM] (inactive)	–
CC(=O)c1ccc(OCC(=O)N2CCCCC2)cc1	30.2% (inactive)	–
Cc1[nH]cnc1CN1CCc2c(c3ccccc3n2C)C1=O	32.8% (inactive)	–
CN1CC(=O)N/C1=N/C(=O)Nc1cccc(Cl)c1	14.7% (inactive)	–
O=C(O)c1cc(O)c(O)c(O)c1	17.7% (inactive)	–
c1ccc2sc(SSc3nc4ccccc4s3)nc2c1	12.5% [at 16.1 µM] (inactive)	–
N=C(N)N	12.9% (inactive)	–
CCOc1ccc2nc(S(N)(=O)=O)sc2c1	-8.92% (inactive)	–
CCCCCCCCCCCCOCCO	18.2% (inactive)	–
O=C(CCN1CCN(CCO)CC1)N1c2ccccc2Sc2ccc(C(F)(F)F)cc21	-12.8% (inactive)	–
O=C(O)c1ccccc1Nc1cccc(C(F)(F)F)c1	-4.83% (inactive)	–
O=C(Nc1ccc(C(=O)O)c(O)c1)c1ccccc1	6.96% (inactive)	–
COc1cc2c3cc1Oc1cc(ccc1O)C[C@@H]1c4c(cc(OC)c(O)c4Oc4ccc(cc4)C[C@@H]3N(C)CC2)CC[N+]1(C)C	1.19% (inactive)	–
Nc1nc2ccc([N+](=O)[O-])cc2s1	18.2% [at 92.7 µM] (inactive)	–
CCCCCCOc1ccccc1C(N)=O	-17.1% (inactive)	–
CCOC(=O)c1ccccc1O	28.8% (inactive)	–
COc1cccc2c1C(=O)c1c(O)c3c(c(O)c1C2=O)C[C@@](O)(C(=O)CO)C[C@@H]3O[C@H]1C[C@H](N)[C@H](O[C@@H]2CCCCO2)[C@H](C)O1	–	0.075 µM (active)
C[N+]1(C)[C@@H]2CC(OC(=O)[C@H](CO)c3ccccc3)C[C@H]1[C@@H]1O[C@@H]12 (stereo not given in full)	20.1% (inactive)	–
CC(N)C(=O)OC(C)(C)Cc1ccc(Cl)cc1 (stereo not given)	8.5% (inactive)	–
S=c1[nH]c2ccccc2s1	10.3% [at 92.7 µM] (inactive)	–

Reference: PubChem BioAssay (NCATS)
